Assay results taken from PubChem BioAssay (NCI).
This is part of a sample that, as a whole, favours compounds with a hit. Of some 83,000 tested, about 20% had one in any assay.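 How to read the values: 0–100, growth inhibition (40 = 60% inhibited); 0, no net growth; -100 to 0, cell death (-40 = 40% of starting cells died; -100 = all dead).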 Values without a mark were called inactive. Active and inactive are the calls of the source. The calls were made as follows: active = growth percent below 10; inactive = the rest.

Assays:
Test in all cases: NCI-60 one-dose screen, 48 h (100 = growth as untreated, 0 = no growth, -100 = all killed)
Settings in all cases: 10 µM unless noted
HCT-15 colon = tested on: HCT-15 colon
HT29 colon = tested on: HT29 colon
SNB-75 CNS = tested on: SNB-75 CNS
SNB-19 CNS = tested on: SNB-19 CNS
U251 CNS = tested on: U251 CNS
PC-3 prostate = tested on: PC-3 prostate
SK-MEL-5 melanoma = tested on: SK-MEL-5 melanoma
UACC-62 melanoma = tested on: UACC-62 melanoma
LOX IMVI melanoma = tested on: LOX IMVI melanoma
SK-MEL-28 melanoma = tested on: SK-MEL-28 melanoma
SK-MEL-2 melanoma = tested on: SK-MEL-2 melanoma
EKVX NSCLC = tested on: EKVX NSCLC
SN12C renal = tested on: SN12C renal
UO-31 renal = tested on: UO-31 renal
TK-10 renal = tested on: TK-10 renal
ACHN renal = tested on: ACHN renal
A498 renal = tested on: A498 renal
CCRF-CEM leukemia = tested on: CCRF-CEM leukemia
MOLT-4 leukemia = tested on: MOLT-4 leukemia
CAKI-1 renal = tested on: CAKI-1 renal

SMILES | growth (HCT-15 colon) | growth (HT29 colon) | growth (SNB-75 CNS) | growth (SNB-19 CNS) | growth (U251 CNS) | growth (PC-3 prostate) | growth (SK-MEL-5 melanoma) | growth (UACC-62 melanoma) | growth (LOX IMVI melanoma) | growth (SK-MEL-28 melanoma) | growth (SK-MEL-2 melanoma) | growth (EKVX NSCLC) [%] | growth (SN12C renal) | growth (UO-31 renal) | growth (TK-10 renal) | growth (ACHN renal) | growth (A498 renal) | growth (CCRF-CEM leukemia) | growth (MOLT-4 leukemia) | growth (CAKI-1 renal)
C(/C=C/c1ccccc1)=Nc1ccc(CCc2ccc(N=C/C=C/c3ccccc3)cc2)cc1 | 15.9% | 36.4% | 116% | 88.1% | 75% | 71.7% | 96.6% | 73.6% | 73.1% | 109% | 41.5% | 121 | 92.7% | 86.4% | 93.8% | 6.67% (active) | 109% | 95.3% | 78.2% | 
CCN(CC)S(=O)(=O)c1ccc(S(=O)(=O)N2CCC[C@@H](C(=O)N3CCN(C(=O)OC(C)(C)C)CC3)C2)cc1 | 91.8% | 91.5% | 48.7% | 68.8% | 81.6% | 77.5% | 18.2% | 62.4% | 58% | 97.6% | 101% | 54.9 | 87.4% | 73.6% | 78.6% | 71.4% | 27.8% | 66.9% | 60.8% | 52.1%
CCOC(=O)c1c(C)nn(CC(O)c2ccccc2)c1NC(=O)Nc1cccc(F)c1 (stereo not drawn) | 85.2% | 96% | 77.3% | 94.8% | 93.4% | 76.8% | 94.7% | 77.2% | 95% | 104% | 90.9% | 91.2 | 84.1% | 74.8% | 110% | 89.7% | 70.9% | 89.3% | 88.7% | 
CCN(CC)CCCNCc1cc(-c2ccccc2)nc2cc(Cl)ccc12 | 12.1% | -17.3% (active) | 70.8% | 68.9% | 11.5% | 37% | -76.9% (active) | -61.3% (active) | -20.6% (active) | -92.4% (active) | -61.9% (active) | 80.9 | 38.2% | 11% | 42.8% | 66.2% | 22.3% | 10.4% | 13.6% | 50.5%
COc1ccc2c(c1)c(-c1cc(-c3cn(C)c4ccc(OC)cc34)on1)cn2C | 98.6% | 97.3% | 97.8% | 94.5% | 93.7% | 87.9% | 81.2% | 90.7% | 81.8% | 94.5% | 118% | 106 | 106% | 80.6% | 126% | 89.9% | 105% | 91.3% | 86.3% | 92.8%
Cc1nc2sc(C(=O)Nc3cccc(Cl)c3)c(N)c2cc1C(O)c1ccccc1 (stereo not drawn) | 14.2% | 14.9% | 46.9% | 33.4% | 10.2% | 28.1% | 11% | 31.5% | 45.3% | 56% | 49.9% | 44.6 | 24.4% | 45.7% | 62.4% | 30.5% | 8.38% (active) | 17.1% | 14.5% | 46.4%
Cn1c(O)c(C(/C=C/c2ccccc2)=Nc2ccccc2N)c(=O)n(C)c1=O | 91.5% | 72.1% | 90.7% | 101% | 101% | 77.7% | 75.4% | 76.1% | 90.3% | 120% | 129% | 82 | 96.1% | 83.4% | 134% | 99.3% | 130% | 67.3% | -43.5% (active) | 102%
CS(=O)(=O)Cc1cnc(C2OCCO2)s1 | 109% | 91.1% | 91.2% | 112% | 96.5% | 92.2% | 97.8% | 106% | 100% | 105% | 122% | 99 | 114% | 92% | 93.8% | 96.8% | 116% | 138% | 140% | 97.7%
Cc1nc2sc(C(=O)Nc3ccccc3)c(N)c2cc1C(=O)/C=C/c1ccccc1 | -32.1% (active) | -63.9% (active) | -14% (active) | -40.8% (active) | -71.7% (active) | 6.68% (active) | 11.7% | 0.799% (active) | -80% (active) | 30.9% | 18.4% | 43.2 | -27.1% (active) | -82.6% (active) | -18.1% (active) | 3.7% (active) | 9.65% (active) | 6.14% (active) | 15.3% | -54.1% (active)
COc1ccc(-c2ccc(=O)oc2C#Cc2cc(OC)c(OC)c(OC)c2)cc1O | 22.5% | -9.43% (active) | -13.4% (active) | 10.7% | 13.6% | 23.3% | -13.6% (active) | 14.8% | 23.5% | 38.9% | 29.6% | 30.3 | 21.2% | 40.5% | 52.5% | 52% | -0.779% (active) | 5.26% (active) | 18.4% | -15.6% (active)
CC(C(=O)O)n1c(O)c(C=Nc2cccnc2)sc1=S (stereo not drawn) | 98.4% | 111% | 80.3% | 91.4% | 86.3% | 88% | 95.5% | 88.8% | 101% | 113% | 114% | 96.4 | 88.7% | 50% | 111% | 102% | 95.4% | 92.7% | 94% | 79.7%
COc1cc(/C=C2\C(=O)N(c3c(Cl)cccc3Cl)c3ccccc32)cc(OC)c1OCCCCCCn1c2ccccc2c(=O)c2ccccc21 | 108% | 103% | 73.6% | 98.4% | 103% | 87.1% | 96.1% | 93.3% | 98.4% | 99% | 96.2% | 111 | 96.8% | 74.3% | 112% | 91.9% | 123% | 104% | 90% | 82.9%
N#CC(C#N)N=Nc1ccc(Cl)cc1Cl | 85% | 81.8% | 89.3% | 102% | 106% | 78.7% | 99.8% | 69.6% | 94.8% | 70.3% | 99.9% | 99.3 | 82.9% | 57.8% | 90.8% | 58.4% | 84.7% | 48.3% | 75.5% | 70.8%
CC1=C(C(=O)n2c3ccccc3c3ccccc32)C(c2cccc([N+](=O)[O-])c2)C(C(=O)n2c3ccccc3c3ccccc32)=C(C)N1 | 81.9% | 104% | 82.9% | 95.6% | 89.5% | 80.7% | 93.7% | 87.6% | 87.1% | 103% | 102% | 102 | 99.9% | 71.4% | 104% | 93.4% | 93.1% | 88.7% | 83.1% | 77.5%
